Assay results reported in ChEMBL document CHEMBL1961873, “Compounds: GSK PKIS; Assays: Nanosyn kinase panel” (2012).

Key:
[1] = molecular target: Death-associated protein kinase 1 (Homo sapiens) (UniProt P53355); conditions: at 1 µM;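 also: each value is a mean inhibition figure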
[2] = molecular target: T1, Serine/threonine-protein kinase DCLK2 (Homo sapiens) (UniProt Q8N568); conditions: at 0.1 µM
T1 sequence (whole entry): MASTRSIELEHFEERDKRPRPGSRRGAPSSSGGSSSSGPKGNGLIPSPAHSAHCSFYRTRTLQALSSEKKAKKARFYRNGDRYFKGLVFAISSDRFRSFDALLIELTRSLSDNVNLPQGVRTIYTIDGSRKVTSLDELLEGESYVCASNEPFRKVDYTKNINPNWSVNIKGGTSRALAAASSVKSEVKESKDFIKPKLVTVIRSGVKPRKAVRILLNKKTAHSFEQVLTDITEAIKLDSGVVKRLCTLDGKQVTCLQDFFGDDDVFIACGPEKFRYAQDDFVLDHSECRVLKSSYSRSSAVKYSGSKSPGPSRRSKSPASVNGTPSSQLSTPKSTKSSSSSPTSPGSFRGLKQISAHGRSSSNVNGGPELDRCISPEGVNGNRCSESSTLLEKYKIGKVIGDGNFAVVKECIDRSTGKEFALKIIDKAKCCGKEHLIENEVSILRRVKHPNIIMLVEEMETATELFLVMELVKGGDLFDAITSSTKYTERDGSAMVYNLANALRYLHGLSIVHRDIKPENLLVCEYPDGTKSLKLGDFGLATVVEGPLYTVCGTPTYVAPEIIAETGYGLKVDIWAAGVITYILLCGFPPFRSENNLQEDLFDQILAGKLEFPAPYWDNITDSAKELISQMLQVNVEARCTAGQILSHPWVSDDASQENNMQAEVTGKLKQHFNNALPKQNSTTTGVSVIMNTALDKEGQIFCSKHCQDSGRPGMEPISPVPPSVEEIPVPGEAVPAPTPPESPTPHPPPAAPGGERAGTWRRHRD

[3] = molecular target: T1, Serine/threonine-protein kinase DCLK2 (Homo sapiens); conditions: at 1 µM
[4] = molecular target: MAP kinase-activated protein kinase 2 (Homo sapiens) (UniProt P49137); conditions: at 0.1 µM
[5] = molecular target: MAP kinase-activated protein kinase 2 (Homo sapiens) (UniProt P49137); conditions: at 1 µM
[6] = molecular target: MAP kinase-activated protein kinase 3 (Homo sapiens) (UniProt Q16644); conditions: at 0.1 µM
[7] = molecular target: MAP kinase-activated protein kinase 3 (Homo sapiens) (UniProt Q16644); conditions: at 1 µM
[8] = molecular target: Serine/threonine-protein kinase MARK1 (Homo sapiens) (UniProt Q9P0L2); conditions: at 0.1 µM
[9] = molecular target: Serine/threonine-protein kinase MARK1 (Homo sapiens) (UniProt Q9P0L2); conditions: at 1 µM
[10] = molecular target: MAP/microtubule affinity-regulating kinase 3 (Homo sapiens) (UniProt P27448); conditions: at 0.1 µM;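 also: mean percent inhibition of MARK3 kinase activity, measured within the GSK PKIS screening panel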
MAP/microtubule affinity-regulating kinase 3 (Homo sapiens), sequence (P27448 whole entry, looked up): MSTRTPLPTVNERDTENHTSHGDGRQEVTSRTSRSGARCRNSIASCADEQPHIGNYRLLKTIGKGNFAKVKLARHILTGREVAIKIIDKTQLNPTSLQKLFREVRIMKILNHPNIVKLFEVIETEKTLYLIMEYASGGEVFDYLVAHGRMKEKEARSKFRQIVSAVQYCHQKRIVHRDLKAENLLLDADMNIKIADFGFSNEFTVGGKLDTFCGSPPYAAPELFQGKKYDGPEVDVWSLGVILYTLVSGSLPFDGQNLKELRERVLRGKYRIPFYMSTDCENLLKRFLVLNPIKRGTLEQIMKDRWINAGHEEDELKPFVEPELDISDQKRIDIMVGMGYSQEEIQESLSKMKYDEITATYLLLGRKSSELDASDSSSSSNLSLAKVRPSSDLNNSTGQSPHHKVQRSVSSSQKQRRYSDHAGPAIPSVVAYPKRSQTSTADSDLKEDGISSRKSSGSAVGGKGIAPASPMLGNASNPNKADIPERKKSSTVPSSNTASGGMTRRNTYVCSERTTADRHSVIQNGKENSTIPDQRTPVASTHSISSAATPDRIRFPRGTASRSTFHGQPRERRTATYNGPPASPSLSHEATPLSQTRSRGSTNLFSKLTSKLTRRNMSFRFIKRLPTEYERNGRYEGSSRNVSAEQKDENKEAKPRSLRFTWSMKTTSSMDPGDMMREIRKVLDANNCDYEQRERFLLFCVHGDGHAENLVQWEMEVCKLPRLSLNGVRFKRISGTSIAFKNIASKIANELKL

MAP kinase-activated protein kinase 3 (Homo sapiens), sequence (Q16644 whole entry, looked up): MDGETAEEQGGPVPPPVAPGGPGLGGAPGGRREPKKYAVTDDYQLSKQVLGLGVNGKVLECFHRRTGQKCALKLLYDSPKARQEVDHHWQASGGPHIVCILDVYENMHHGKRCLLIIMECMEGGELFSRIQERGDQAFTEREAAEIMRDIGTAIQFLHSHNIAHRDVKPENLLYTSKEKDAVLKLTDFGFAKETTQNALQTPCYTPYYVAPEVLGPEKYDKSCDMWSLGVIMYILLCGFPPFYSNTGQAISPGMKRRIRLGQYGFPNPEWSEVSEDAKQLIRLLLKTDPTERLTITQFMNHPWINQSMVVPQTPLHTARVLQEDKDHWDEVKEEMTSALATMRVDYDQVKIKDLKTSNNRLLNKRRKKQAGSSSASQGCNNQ
Serine/threonine-protein kinase MARK1 (Homo sapiens), sequence (Q9P0L2 whole entry, looked up): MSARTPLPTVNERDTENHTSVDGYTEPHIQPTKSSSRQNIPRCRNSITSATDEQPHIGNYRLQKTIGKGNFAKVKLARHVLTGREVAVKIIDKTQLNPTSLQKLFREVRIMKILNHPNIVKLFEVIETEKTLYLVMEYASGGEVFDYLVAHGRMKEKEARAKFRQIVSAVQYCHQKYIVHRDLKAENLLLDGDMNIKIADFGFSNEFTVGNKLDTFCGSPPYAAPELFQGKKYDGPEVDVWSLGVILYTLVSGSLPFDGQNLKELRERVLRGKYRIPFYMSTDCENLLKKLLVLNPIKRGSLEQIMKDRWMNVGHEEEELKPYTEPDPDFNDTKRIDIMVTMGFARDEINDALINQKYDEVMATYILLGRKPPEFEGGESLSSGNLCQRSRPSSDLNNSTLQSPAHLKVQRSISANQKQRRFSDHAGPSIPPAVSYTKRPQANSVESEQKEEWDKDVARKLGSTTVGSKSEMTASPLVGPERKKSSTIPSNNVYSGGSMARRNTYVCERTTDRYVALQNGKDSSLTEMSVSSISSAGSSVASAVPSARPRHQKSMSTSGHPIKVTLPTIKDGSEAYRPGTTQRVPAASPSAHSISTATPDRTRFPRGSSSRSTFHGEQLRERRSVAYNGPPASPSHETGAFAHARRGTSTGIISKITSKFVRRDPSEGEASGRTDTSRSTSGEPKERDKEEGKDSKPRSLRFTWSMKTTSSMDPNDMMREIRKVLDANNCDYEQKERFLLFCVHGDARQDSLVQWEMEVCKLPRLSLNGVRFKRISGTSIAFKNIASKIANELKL
MAP kinase-activated protein kinase 2 (Homo sapiens), sequence (P49137 whole entry, looked up): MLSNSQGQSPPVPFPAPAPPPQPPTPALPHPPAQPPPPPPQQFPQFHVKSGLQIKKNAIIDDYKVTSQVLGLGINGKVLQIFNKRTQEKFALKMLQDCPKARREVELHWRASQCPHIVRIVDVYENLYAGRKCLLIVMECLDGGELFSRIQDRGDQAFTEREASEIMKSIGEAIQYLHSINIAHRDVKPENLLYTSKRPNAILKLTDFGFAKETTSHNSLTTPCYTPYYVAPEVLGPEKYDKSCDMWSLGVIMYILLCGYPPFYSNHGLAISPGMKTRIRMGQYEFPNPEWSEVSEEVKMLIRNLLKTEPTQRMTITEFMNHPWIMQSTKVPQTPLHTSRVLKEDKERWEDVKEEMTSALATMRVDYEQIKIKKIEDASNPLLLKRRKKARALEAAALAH
Death-associated protein kinase 1 (Homo sapiens), sequence (P53355 whole entry, looked up): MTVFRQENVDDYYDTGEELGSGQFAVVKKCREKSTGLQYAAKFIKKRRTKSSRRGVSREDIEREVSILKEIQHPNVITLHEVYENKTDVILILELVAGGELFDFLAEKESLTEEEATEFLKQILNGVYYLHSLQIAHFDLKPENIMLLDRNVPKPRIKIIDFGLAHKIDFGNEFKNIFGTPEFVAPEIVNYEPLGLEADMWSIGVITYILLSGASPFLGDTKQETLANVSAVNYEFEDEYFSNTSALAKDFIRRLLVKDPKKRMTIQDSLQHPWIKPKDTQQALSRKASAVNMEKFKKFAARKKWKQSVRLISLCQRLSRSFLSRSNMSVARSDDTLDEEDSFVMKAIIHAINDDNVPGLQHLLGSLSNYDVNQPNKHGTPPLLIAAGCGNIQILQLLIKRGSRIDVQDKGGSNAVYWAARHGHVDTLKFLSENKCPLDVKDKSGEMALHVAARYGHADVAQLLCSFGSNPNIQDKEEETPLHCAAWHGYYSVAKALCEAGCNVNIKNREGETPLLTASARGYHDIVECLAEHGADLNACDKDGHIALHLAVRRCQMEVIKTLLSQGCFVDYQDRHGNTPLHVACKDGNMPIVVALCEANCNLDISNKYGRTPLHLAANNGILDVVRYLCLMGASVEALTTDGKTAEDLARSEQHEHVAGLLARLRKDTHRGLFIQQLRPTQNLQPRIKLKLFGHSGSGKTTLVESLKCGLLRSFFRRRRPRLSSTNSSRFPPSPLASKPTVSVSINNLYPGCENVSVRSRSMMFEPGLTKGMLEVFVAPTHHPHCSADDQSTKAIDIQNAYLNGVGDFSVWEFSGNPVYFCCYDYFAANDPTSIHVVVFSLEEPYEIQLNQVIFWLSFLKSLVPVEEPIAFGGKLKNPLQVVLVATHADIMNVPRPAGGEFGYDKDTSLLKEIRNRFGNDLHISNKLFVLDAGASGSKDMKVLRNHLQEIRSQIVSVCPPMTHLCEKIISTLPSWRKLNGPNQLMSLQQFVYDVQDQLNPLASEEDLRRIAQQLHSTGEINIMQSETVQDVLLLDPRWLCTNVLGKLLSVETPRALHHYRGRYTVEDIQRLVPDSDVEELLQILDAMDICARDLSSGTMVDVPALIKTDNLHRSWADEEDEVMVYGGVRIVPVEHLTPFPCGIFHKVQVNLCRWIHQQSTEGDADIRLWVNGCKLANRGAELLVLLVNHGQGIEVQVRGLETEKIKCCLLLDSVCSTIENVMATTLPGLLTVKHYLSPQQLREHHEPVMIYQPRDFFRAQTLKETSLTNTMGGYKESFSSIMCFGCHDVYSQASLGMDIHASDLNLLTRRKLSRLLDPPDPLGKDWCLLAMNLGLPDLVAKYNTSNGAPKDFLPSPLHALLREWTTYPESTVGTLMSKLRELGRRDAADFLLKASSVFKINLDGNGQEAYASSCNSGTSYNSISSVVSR

| SMILES | inhibition [1] [%] | inhibition [2] [%] | inhibition [3] [%] | inhibition [4] [%] | inhibition [5] [%] | inhibition [6] [%] | inhibition [7] [%] | inhibition [8] [%] | inhibition [9] [%] | inhibition [10] [%] |
| --- | --- | --- | --- | --- | --- | --- | --- | --- | --- | --- |
| COc1cc(Nc2ncc3c(C)nc(-c4cccc(Oc5ccccc5)c4)n3n2)cc(OC)c1OC | 11.9 | 0.71 | 0.09 | 3.12 | 3.35 | 8.12 | 7.79 | 1.87 | 6.76 | 3.73 |
| COc1cccc(/C=N/Nc2ncnc3c2cnn3-c2cccc(OC)c2)c1 | -2.35 | -0.11 | 1.93 | 2.15 | 2.31 | 2.37 | 2.33 | 0.69 | 2.26 | -0.24 |
| N#Cc1ccc(Oc2nccc(-c3c(-c4ccc(F)cc4)ncn3C3CCNCC3)n2)cc1 | -0.22 | 1.3 | 3.06 | 1.77 | 1.32 | 13.9 | 30.8 | 0.23 | 3.06 | 1.6 |
| c1ccc(-c2n[nH]cc2-c2ccnc(-c3ccc(OCCN4CCOCC4)cc3)c2)nc1 | 1.17 | 4.23 | 4.29 | 0.95 | 0.98 | 0.91 | 8 | 4.58 | 4.86 | 7.18 |
| COc1ccc2ncn(-c3cc(O[C@H](C)c4ccccc4Cl)c(C(N)=O)s3)c2c1 | 1.29 | -3.36 | -2.8 | 1.56 | 1.62 | 3.18 | 2.49 | 3.24 | 2.92 | 3.81 |
| CCN(CC)Cc1ccc(Nc2nccc(-c3cnn4ncccc34)n2)cc1 | 1.28 | -4.15 | 1.64 | 0.69 | 2.01 | 2.61 | 3.32 | 4.03 | 20.9 | 4.34 |
| Fc1ccc(-c2ncn(C3CCNCC3)c2-c2ccnc(Oc3ccc(Oc4ccccc4)cc3)n2)cc1 | 13.2 | -0.37 | 2.31 | 5.15 | 7.84 | 37.5 | 46.2 | 2.1 | 4.13 | 2.76 |
| NS(=O)(=O)c1ccc(Nc2cc(-c3ccc(O)c(F)c3)n[nH]2)cc1 | -3.49 | 2.54 | -2.22 | -1.97 | -1.79 | -0.95 | -0.99 | 0.41 | 8.64 | 0.26 |
| NC(=O)c1cc(-c2ccc(F)cc2)cc(-c2ccncc2)c1N | 1.25 | -0.12 | -0.85 | 2.21 | 1.35 | 4.03 | 5.82 | 2.29 | 4.17 | 3.27 |
| COc1ccc2cc(-c3c(-c4ccncc4)nc(-c4ccc(S(C)(=O)=O)cc4C)n3C)ccc2c1 | -3.68 | 0.26 | -1.72 | -0.32 | -1.32 | -1.15 | 1.63 | 3.38 | 4.84 | 1.58 |
| COc1ccc(-c2ccc3c(NC(=O)C4CC4)n[nH]c3n2)cc1 | 3.76 | -1.52 | 2.41 | 1.32 | 1.4 | 1.44 | 3.8 | 1.93 | 5.02 | 2.03 |
| O=C(Nc1ccc(Oc2ccc3[nH]c(NC(=O)c4ccccc4)nc3c2)cc1)Nc1cc(C(F)(F)F)ccc1F | 5.19 | -1.34 | -0.03 | 1.97 | 1.81 | 4.88 | 16.7 | 2.51 | 5.14 | 3.79 |
| COC(=O)Nc1nc2ccc(Sc3ccc(NC(=O)Nc4cc(C(F)(F)F)ccc4F)cc3)cc2[nH]1 | 4.23 | -1.02 | 0.05 | 0.97 | 0.6 | 4.28 | 12.6 | 1.73 | 2.38 | 1.35 |
| CCc1nccc2c1nc(-c1nonc1N)n2CC | 2.17 | -1.22 | 4.54 | -0.33 | -0.34 | 0.57 | 2.5 | 1.68 | 1.49 | 1 |
| C[C@@H](Oc1cc(-n2cnc3ccc(OCC4CCN(C)CC4)cc32)sc1C(N)=O)c1ccccc1Cl | 9.2 | 0.87 | 4.91 | 2.09 | 4.06 | 2.95 | 3.34 | 3.83 | 24.3 | 4.91 |
| COc1cc(C)c(N(C)C(=O)CN(C)C)cc1Nc1nc(Nc2cccc(F)c2C(N)=O)c2cc[nH]c2n1 | 1.79 | -2.4 | -3.85 | -0.22 | 0.04 | 1.56 | 0.17 | 0.72 | 1.97 | 3.34 |
| CCc1cccc(CC)c1/C=C/c1cncc(C(=O)NC)c1 | 4.2 | 1.1 | 1.19 | 0.82 | 0.99 | 4.47 | 3.44 | 2.28 | 1.27 | 3.86 |

| SMILES | inhibition [1] [%] | inhibition [2] [%] | inhibition [3] [%] | inhibition [4] [%] | inhibition [5] [%] | inhibition [6] [%] | inhibition [7] [%] | inhibition [8] [%] | inhibition [9] [%] | inhibition [10] [%] |
| --- | --- | --- | --- | --- | --- | --- | --- | --- | --- | --- |
| Cc1nnc(-c2ccc(C)c(-c3ccc(C(=O)NCc4ccc(Cl)cc4)cc3)c2)o1 | 1.9 | -1.39 | -8.11 | 1.41 | 0.78 | 5.02 | 15.7 | 2.82 | 4.92 | 0.14 |
| O=C(Nc1n[nH]c2nc(-c3ccco3)ccc12)C1CC1 | 8.47 | -5.65 | -0.3 | 3.08 | 2.89 | 7.07 | 7.18 | -0.31 | 0.25 | 3.27 |
| COc1cc(Nc2ncc(-c3ccccc3)o2)cc(OC)c1OC | 1.28 | -1.54 | 1.6 | -1.14 | -0.59 | -1.98 | -2.22 | 2.34 | 15.6 | 2.51 |
| NS(=O)(=O)c1ccc(N/N=C2\C(=O)Nc3ccc(-c4cnco4)cc32)cc1 | -3.71 | -5.27 | -2.47 | -0.59 | 0.18 | -0.18 | -0.48 | 2.3 | 15.6 | 2.61 |
| Cc1ccc(C(=O)NC2CCC2)cc1-c1ccc(C(=O)NCC2CC2)cc1 | 4.36 | 0.61 | 4.16 | 1.17 | 0.94 | 5.84 | 18.9 | 2.6 | 1.46 | 3.09 |
| COc1cc(Nc2ncc3c(C)nc(-c4cccc(C(F)(F)F)c4)n3n2)cc(OC)c1OC | 1.2 | 0.76 | -1.04 | 1.86 | 2.09 | 4.68 | 5.16 | 2.7 | 15.5 | 1.84 |
| CS(=O)(=O)CCNCc1cc(-c2cc3c(Nc4ccc(OCc5cccc(F)c5)c(Cl)c4)ncnc3s2)cs1 | -0.04 | 0.09 | 1.12 | 2.75 | 3.42 | 3.37 | 4.64 | -0.03 | 3.02 | 0.84 |
| FC(F)(F)c1cccc(Nc2nccc(-c3cnn4nc(-c5ccccc5)ccc34)n2)c1 | 1.95 | -0.23 | 2.76 | 1.22 | -0.44 | 3.72 | 2.87 | 2.35 | 2.53 | 3.77 |
| CN1CCN(CCCNc2nc3ccc(Oc4ccc(NC(=O)Nc5cc(C(F)(F)F)ccc5F)cc4)cc3[nH]2)CC1 | -0.71 | -6.99 | -0.8 | -0.45 | -0.49 | 3.34 | 18.3 | 0.78 | 0.66 | 5.08 |
| CN(C)CCCNc1nccc(-c2c(-c3ccc(F)cc3)nn3cc(C(F)(F)F)ccc23)n1 | 0.77 | -2.25 | -1.62 | -0.13 | 0.05 | 8.23 | 22.7 | 3.37 | 1.8 | 3.54 |
| COc1cccc(-n2cnc3c(N/N=C/c4ccncc4)ncnc32)c1 | -2.81 | -3.07 | -0.03 | -0.39 | -0.48 | -0.9 | -2.07 | 1.01 | 6.09 | 1.08 |
| O=C(Nc1n[nH]c2cc(-c3ccccc3)ccc12)C1CC1 | 7.04 | 0.55 | 1.05 | 3.04 | 2.8 | 5.91 | 4.31 | 4.97 | 9.42 | 5.89 |
| O=C1Nc2ccc(I)cc2C1=Cc1cc(Br)c(O)c(Br)c1 | -4.68 | 0.92 | 1.91 | 1.65 | 4.08 | 2.77 | 3.75 | 0.84 | 2.09 | -0.57 |
| CCc1ccc(Oc2nccc(-c3c(-c4ccc(F)cc4)ncn3C3CCNCC3)n2)cc1 | 4.64 | -0.57 | 1.55 | 1.96 | 3.67 | 36.5 | 37.5 | 3.13 | 7.96 | 3.13 |
| CN(c1ccc(NC(=O)Nc2c(Cl)cccc2Cl)cc1)c1ccnc(Nc2cccc(CS(C)(=O)=O)c2)n1 | 4.43 | 3.64 | 4.12 | 0.46 | 1.08 | 0.42 | 0.31 | 3.52 | 10.8 | 2.64 |
| Fc1ccc(-c2ncn(C3CCNCC3)c2-c2ccnc(Oc3ccc(F)c(F)c3)n2)cc1 | 2.08 | -3.27 | -1.37 | 1.11 | 0.66 | 18.5 | 31.3 | 2.93 | 4.99 | 3.47 |
| NC(=O)c1cc(-c2ccncc2)cc(-c2ccccc2)c1N | -2.35 | 1.2 | 1.19 | -0.48 | -0.33 | 1.32 | -0.36 | 4.42 | 8.02 | 5.42 |
